# The whole screen tested about 52,000 compounds, of which about 4,300 (8.3%) were called active. The sample holds actives, similar compounds and a random draw of the others, so the mix is not that of the screen. Unmarked numbers belong to inactive results. Cut-off read from the data, not from the text of the source: active = survival mostly below about 52% (no sharp cut-off); inactive = mostly above about 56%.
# Tested on: DeltatarO mutant
# Assay: S. aureus survival, RN4220 and DeltatarO strains – OD600, teichoic acid synthesis inhibitors, primary screen (AID 463173)
# Settings: S. aureus RN4220 wild type/DeltatarO growth, OD600, 18 h, stronger effect = lower value, screened at 18.75 µg/mL (by protocol)
row,Compound,survival
1,CCOc1cccc2sc(NC(=O)c3ccc(S(=O)(=O)N4CCCCC4)cc3)nc12,94%
2,CC1=C(C(=O)Nc2ccc(F)cc2)C(c2ccc(N(C)C)cc2)NC(=O)N1 (stereo not drawn),140%
3,CCc1ccc(C2NC(=O)c3[nH]nc(-c4cccc(OC)c4)c32)cc1 (stereo not drawn),54%
4,COc1cccc(NC(=O)Cn2cc(C(=O)c3ccc(F)cc3)c(=O)c3cc(OC)ccc32)c1,92%
5,Cc1ccc(-c2nc(CS(=O)CC(=O)N3CCN(c4ccc(Cl)cc4)CC3)c(C)o2)cc1 (stereo not drawn),80%
6,CCCCn1c(CCCNC(=O)c2cccc(C)c2)nc2ccccc21,55%
7,COc1ccc(-n2c(=O)c3ccc(C(=O)NCc4ccc(C)cc4)cc3n(Cc3ccc(F)cc3Cl)c2=O)cc1,99%
8,Cc1cc(C)cc(N(CC(=O)NCc2ccco2)C(=O)c2snc(C(N)=O)c2N)c1,93%
9,CNC(=O)c1ccc(CN2CCc3ccccc3C2)cc1,100%
10,COc1cccc(Cn2nnc3c(=O)[nH]c(C4CCN(C(=O)c5ccccc5Cl)CC4)nc32)c1,14% (active)
11,CC(=O)Oc1ccc(C(=O)NC2CCSC2=O)cc1 (stereo not drawn),72%
12,Nc1cnc2cccc3c2c1-c1ccccc1C3=O,86%
13,COc1cccc(CNC(=O)c2c(C)oc3ncnc(N4CCOCC4)c23)c1,87%
14,COc1ccc2[nH]c(=O)c(CN(C3CCCC3)S(=O)(=O)c3cccc4nsnc34)cc2c1,96%
15,CC(Oc1ccc(Br)cc1)C(=O)N(Cc1nc(-c2ccccc2)no1)C(C)C (stereo not drawn),97%
16,CCn1ccc2cc(S(=O)(=O)N3CCC(C(=O)NCc4ccc(OC)cc4)CC3)ccc21,20% (active)
17,CCOC(=O)C1CCN(c2cc3c(cc2NC(=O)c2ccc(Cl)cc2)n(C)c(=O)n3C)CC1,93%
18,COc1ccc(Cl)cc1N/C=C(/C#N)c1nc2ccccc2n1C,82%
19,N#Cc1c(C(F)(F)F)cc(-c2ccc(F)cc2)nc1SCC(=O)Nc1ccccc1,72%
20,CCCCN(C)CCCNC(=O)C1CCN(S(=O)(=O)CC)CC1,108%
21,CCn1ccc2cc(S(=O)(=O)N3CCC(C(=O)NCc4ccc(F)cc4)CC3)ccc21,85%

row,Compound,survival
1,O=C(Nc1ccccc1F)C(Cc1ccccc1)n1cccc1 (stereo not drawn),77%
2,O=C(CN1CCN(S(=O)(=O)c2cc(Cl)ccc2Cl)CC1)Nc1cccc(F)c1,92%
3,CC(=O)N(Cc1cccnc1)Cc1cc2cc3c(cc2[nH]c1=O)OCCO3,84%
4,COc1ccccc1C(=O)NC1(C(F)(F)F)C(=O)Nc2c1c(=O)[nH]c(=O)n2-c1ccc(F)cc1 (stereo not drawn),190%
5,Cc1ccc(Cl)cc1N1CCN(C(=O)c2cc3c(=O)n(C)c4ccccc4c3s2)CC1,56%
6,COc1ccc(C2CC3(CC(C)(C)NC(=O)N3)Oc3cc(O)ccc32)cc1 (stereo not drawn),102%
7,Cc1cc(NC(=O)CCc2nc3cccnc3n2-c2ccccc2)ccc1Br,31% (active)
8,COc1cc(OC)cc(-n2c(=O)c3ccccc3n(CC(=O)NCCc3ccc(OC)c(OC)c3)c2=O)c1,83%
9,CCc1ccc(NC(=O)CCc2c(C)nc3nc(-c4cc(OC)cc(OC)c4)nn3c2C)cc1,111%
10,Cc1cccc(C(=O)Nc2nnc(S(=O)(=O)N(C)Cc3ccccc3)s2)c1,23% (active)
11,Cc1cccc(-c2noc(CN(C(C)C)S(=O)(=O)c3ccc(Br)cc3)n2)c1,45% (active)
12,Cn1c(=O)c2c(-c3ccc(Cl)cc3)n(Cc3ccc(Cl)cc3)cc2n(C)c1=O,56%
13,O=c1cc(-c2ccccc2)nc(SCc2nc(-c3ccccc3Cl)no2)[nH]1,69%
14,Cc1cccc(NC(=O)N2CCN(C(=O)c3nsc4ccccc34)CC2)c1C,88%
15,Cc1ccsc1CN(C(=O)COc1ccccc1Cl)C1CCS(=O)(=O)C1 (stereo not drawn),86%
16,Cc1ccc(CNC(=O)c2ccc3c(c2)c(C)c(C)n3Cc2ccc(Cl)cc2)o1,75%
17,CCOc1ccc(-c2cc(NC(=O)Nc3ccc(Cl)cc3)c(C(=O)OC)s2)cc1,101%
18,COc1ccccc1C(=O)Nc1ccc(OCc2cc(=O)n3cccc(C)c3n2)cc1,94%
19,Cc1ccc(-n2c(CCC(=O)O)ccc2-c2cccs2)cc1Cl,86%
20,COc1cc2nc(SCc3cccc(Cl)c3)n3nc(CCn4nc(C)cc4C)nc3c2cc1OC,79%
21,NS(=O)(=O)c1ccc(Nc2nc3nonc3nc2Nc2ccc(S(N)(=O)=O)cc2)cc1,122%

row,Compound,survival
1,O=C(CSc1ncc(-c2ccccc2)[nH]1)Nc1cccc(O)c1,89%
2,Cc1nn(C)c(C)c1CCNC(=O)Nc1ccccc1C(F)(F)F,6% (active)
3,CCC(=O)NC1CCC(c2ccccc2)CC1 (stereo not drawn),97%
4,CCOc1ccc(NC(=O)C(C)Sc2nnc3cc(C)c4ccccc4n23)cc1 (stereo not drawn),73%
5,COc1ccccc1CCNC(=O)CCn1c(=O)c2cccn2c2ccc(F)cc21,44% (active)
6,O=C(Nc1nnc(S(=O)(=O)Nc2ccccc2)s1)C1CCCCC1,31% (active)
7,Cc1cccc2c1-c1sc(C(=O)NCCc3ccc(Cl)cc3)cc1CO2,86%
8,CCOc1ccc(NC(=O)c2oc3ccccc3c2NC(=O)C(C)(C)C)cc1,38% (active)
9,O=C1CC(C(=O)NCc2ccco2)C2(CCCCC2)O1 (stereo not drawn),85%
10,CCOc1cc(C(=O)Nc2ccc3c(c2)n(C)c(=O)c(=O)n3C)cc(OCC)c1OCC,84%
11,Cc1ccc2c(c1)-c1onc(C(=O)N3CCN(c4cc(Cl)ccc4C)CC3)c1CO2,57% (active)
12,CC(NC(=O)c1cccc(NC(=O)c2nsc3ccccc23)c1)c1ccccc1 (stereo not drawn),115%
13,COCCCNC(=O)c1ccc(-n2c(-c3ccccc3)cc3c2CCCCC3)cc1,39% (active)
14,Cc1cc(Sc2ccc(Cl)cc2)nc2ccccc12,45%
15,O=C(CSc1n[nH]c(-c2ccccc2Cl)n1)NCc1ccc(F)cc1,-4% (active)
16,COc1ccccc1-c1cc(C(=O)Nc2ccccc2C(F)(F)F)no1,71%
17,Cc1ccc(CNC(=O)c2cc(=O)c3cc(C)ccc3o2)cc1,42% (active)
18,Cc1oc(-c2ccccc2Cl)nc1CS(=O)(=O)CC(=O)NC(C)CCc1ccccc1 (stereo not drawn),76%
19,Cc1cc(C)c2c(-n3cccc3)c(C(=O)NCc3cccc(F)c3)sc2n1,66%
20,O=C1NC(c2ccccc2)/C(=C(\O)c2ccccc2)C1=O (stereo not drawn),70%
21,COc1ccc(-c2noc(-c3cccnc3NCc3ccco3)n2)cc1,98%
